Laboratory results: PubChem BioAssay (EPA / NIEHS)
Calls of active or inactive are those of the source. The calls were made as follows: active = hit-call score of the fitted dose curve at least 0.9, where 1 is the maximum; inactive = score below 0.9.

Experiment: ATG_NF_kB_CIS: Attagene CIS-FACTORIAL HepG2 Assay for human Nuclear Factor Kappa B (NF-kB) (AID 2282991)
Conditions: HepG2 Attagene cis-factorial NF-kB reporter mRNA; actives raise or lower the signal
Outline: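 Endogenous transcription factor activity in HepG2 was captured via cis-regulated reporter constructs; after 24 h dosing, reporter mRNA was reverse-transcribed, amplified, fluorescently labelled and sized by capillary electrophoresis, with activity fitted bidirectionally relative to DMSO.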

Compound | outcome | AC50
CCOCN(C(=O)CS(=O)(=O)O)c1c(C)cccc1CC | inactive | –
F[Si-2](F)(F)(F)(F)F | inactive | –
CNS(=O)(=O)C(F)(F)C(F)(F)C(F)(F)C(F)(F)C(F)(F)C(F)(F)C(F)(F)C(F)(F)F | inactive | –
COc1ccccc1C=O | inactive | –
CSc1ccc(Cl)cc1 | inactive | –
CCOC(OCC)OCC | inactive | –
Cc1ccc(O)c(-n2nc3ccccc3n2)c1 | inactive | –
CC(C)Nc1ccc(NC(C)C)c2c1C(=O)c1ccccc1C2=O | inactive | –
CC1=CCC2C(=O)OC(=O)C2C1 (centres undefined) | inactive | –
C#CC(O)CCC (centres undefined) | inactive | –
OC(O)C(F)(F)C(F)(F)F | – | 127 µM (active)
OCCCc1cccnc1 | inactive | –
CC(C)CCCC(C)CCO (centres undefined) | inactive | –
CC(C)OC=O | inactive | –
CC1=CCC(=O)O1 | inactive | –
CCc1cccc(C)c1N(C(=O)C(=O)O)C(C)COC (centres undefined) | inactive | –
CC(C)OC(=O)COc1ccc(Cl)cc1Cl | inactive | –
O=C(O)CCC(F)(F)C(F)(F)C(F)(F)C(F)(F)C(F)(F)C(F)(F)C(F)(F)F | inactive | –

Compound | outcome | AC50
CC(C)(C)c1cc(Cc2cc(C(C)(C)C)c(O)c(C(C)(C)C)c2)cc(C(C)(C)C)c1O | inactive | –
CC1=CC2C3C=CC(C3)C2C1C (centres undefined) | inactive | –
O=C(Cl)C(F)(F)C(F)(F)C(F)(F)C(F)(F)C(F)(F)C(F)(F)F | inactive | –
Nc1c(Br)cc([N+](=O)[O-])cc1Br | inactive | –
Nc1cc([N+](=O)[O-])cc(Cl)c1O | inactive | –
c1ccc(C[P+](c2ccccc2)(c2ccccc2)c2ccccc2)cc1 | inactive | –
O=C1C=CC(=O)N1c1ccc(Cc2ccc(N3C(=O)C=CC3=O)cc2)cc1 | – | 11.2 µM (active)
CC(C)(C)C(=O)C1C(=O)c2ccccc2C1=O | inactive | –
NC(=O)C(F)(F)C(F)(F)C(F)(F)C(F)(F)C(F)(F)C(F)(F)C(F)(F)F | inactive | –
C=CC(=O)OCC(F)(F)C(F)(F)C(F)(F)COC(=O)C=C | – | 15.9 µM (active)
OCCCC(F)(F)C(F)(F)C(F)(F)C(F)(F)C(F)(F)C(F)(F)C(F)(F)C(F)(F)F | inactive | –
N#Cc1ccccc1O | inactive | –
CCCCCCCCCc1ccc(OCCO)cc1 | inactive | –
CCCCCCCCCCCC(=O)Cl | – | 123 µM (active)
CN(C)C(C)(C)CO | inactive | –
COC(=O)c1ccc(C=O)cc1 | inactive | –
Cc1ccc(O)cn1 | inactive | –
Cc1cc(O)c(C(C)(C)C)cc1C(C)(C)C | inactive | –

Experiment: ATG_NRF2_ARE_CIS: Attagene CIS-FACTORIAL HepG2 Assay for human Nuclear Factor Erythroid 2 Related Factor 2 (NFR2) response to Antioxidant Response Elements (ARE) (AID 2282992);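 as to AC50: reporter mRNA level measured by RT-PCR and capillary electrophoresis fluorescence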
Conditions: HepG2 Attagene ARE/NRF2 reporter, transcription factor activity; actives raise or lower the signal
Outline: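 Transient MRTU transfection of HepG2; 24 h compound exposure; TriZol RNA, RT with oligo(dT), PCR, 6-FAM primer extension, HpaI cut, CE. Bidirectional fit vs DMSO.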

Compound | outcome | AC50
CCOCN(C(=O)CS(=O)(=O)O)c1c(C)cccc1CC | inactive | –
F[Si-2](F)(F)(F)(F)F | inactive | –
CNS(=O)(=O)C(F)(F)C(F)(F)C(F)(F)C(F)(F)C(F)(F)C(F)(F)C(F)(F)C(F)(F)F | inactive | –
COc1ccccc1C=O | inactive | –
CSc1ccc(Cl)cc1 | inactive | –
CCOC(OCC)OCC | inactive | –
Cc1ccc(O)c(-n2nc3ccccc3n2)c1 | – | 4.95 µM (active)
CC(C)Nc1ccc(NC(C)C)c2c1C(=O)c1ccccc1C2=O | – | 2.85 µM (active)
CC1=CCC2C(=O)OC(=O)C2C1 (centres undefined) | inactive | –
C#CC(O)CCC (centres undefined) | inactive | –
OC(O)C(F)(F)C(F)(F)F | – | 93.6 µM (active)
OCCCc1cccnc1 | inactive | –
CC(C)CCCC(C)CCO (centres undefined) | inactive | –
CCC/C=C/CO | inactive | –
CC(C)OC=O | inactive | –
CC1=CCC(=O)O1 | inactive | –
CCc1cccc(C)c1N(C(=O)C(=O)O)C(C)COC (centres undefined) | inactive | –
C[C@]12CC[C@H]3C(=CCc4cc(O)ccc43)[C@@H]1CCC2=O | inactive | –
CC(C)OC(=O)COc1ccc(Cl)cc1Cl | inactive | –

Compound | outcome | AC50
O=C(O)CCC(F)(F)C(F)(F)C(F)(F)C(F)(F)C(F)(F)C(F)(F)C(F)(F)F | – | 94.9 µM (active)
CC(C)(C)c1cc(Cc2cc(C(C)(C)C)c(O)c(C(C)(C)C)c2)cc(C(C)(C)C)c1O | inactive | –
CC1=CC2C3C=CC(C3)C2C1C (centres undefined) | – | 50.6 µM (active)
O=C(Cl)C(F)(F)C(F)(F)C(F)(F)C(F)(F)C(F)(F)C(F)(F)F | – | 154 µM (active)
Nc1c(Br)cc([N+](=O)[O-])cc1Br | – | 27.4 µM (active)
Nc1cc([N+](=O)[O-])cc(Cl)c1O | inactive | –
c1ccc(C[P+](c2ccccc2)(c2ccccc2)c2ccccc2)cc1 | – | 55.7 µM (active)
O=C1C=CC(=O)N1c1ccc(Cc2ccc(N3C(=O)C=CC3=O)cc2)cc1 | – | 33.4 µM (active)
CC(C)(C)C(=O)C1C(=O)c2ccccc2C1=O | – | 31.5 µM (active)
NC(=O)C(F)(F)C(F)(F)C(F)(F)C(F)(F)C(F)(F)C(F)(F)C(F)(F)F | inactive | –
C=CC(=O)OCC(F)(F)C(F)(F)C(F)(F)COC(=O)C=C | – | 12.7 µM (active)
OCCCC(F)(F)C(F)(F)C(F)(F)C(F)(F)C(F)(F)C(F)(F)C(F)(F)C(F)(F)F | inactive | –
N#Cc1ccccc1O | inactive | –
CCCCCCCCCc1ccc(OCCO)cc1 | – | 5.92 µM (active)
CCCCCCCCCCCC(=O)Cl | – | 74.5 µM (active)
CN(C)C(C)(C)CO | inactive | –
COC(=O)c1ccc(C=O)cc1 | inactive | –
Cc1ccc(O)cn1 | inactive | –
Cc1cc(O)c(C(C)(C)C)cc1C(C)(C)C | – | 11.1 µM (active)
